Data taken from PubChem BioAssay (NCI).
Compounds without any hit were thinned out: in the full panel of roughly 79,000, 15% have a hit. Calls of active or inactive are those of the source. Cut-off read from the data, not from the text of the source: active = growth inhibition above about 70%; inactive = the rest.

Tests used:
[1] = NCI Yeast Anticancer Drug Screen. Data for the rad52 strain (AID 147);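 note: 0% = growth of vehicle-treated control cultures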; conditions: S. cerevisiae rad52 mutant growth inhibition, active compounds read high
Procedure, shortened: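 Inhibition of yeast growth, referenced to vehicle controls, was the measured output for a strain with defective DNA damage repair.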

[2] = NCI Yeast Anticancer Drug Screen. Data for the wt1 strain (AID 149);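 note: 0% = growth of vehicle-treated wt1 cultures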; conditions: S. cerevisiae wt1 strain (SPY 50644) growth inhibition, active compounds read high
Procedure, shortened: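 Growth inhibition read against vehicle controls after compound exposure of the wt1 yeast strain.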

[3] = NCI Yeast Anticancer Drug Screen. Data for the rad50EPP+ strain (AID 151);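 note: 0% = growth of vehicle-treated control cultures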; conditions: S. cerevisiae rad50 mutant strain, active compounds read high
Procedure, shortened: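 Genetically defined yeast (rad50EPP+, DNA damage repair alteration) is grown with compound, and inhibition of growth is expressed relative to vehicle-treated controls.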

[4] = NCI Yeast Anticancer Drug Screen. Data for the mgt1 strain (AID 153); conditions: S. cerevisiae mgt1 mutant growth inhibition, active compounds read high
Procedure, shortened: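 In the mgt1 strain, test compounds were added and growth inhibition was determined relative to vehicle-treated controls.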

[5] = NCI Yeast Anticancer Drug Screen. Data for the rad50 strain (AID 155);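 note: 0% = growth of vehicle-only cultures of the same strain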; conditions: S. cerevisiae rad50 strain growth inhibition, active compounds read high
Procedure, shortened: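 Readout: growth inhibition relative to vehicle-treated cultures. Compound exposure was carried out in a genetically defined yeast strain deficient in DNA damage repair.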

[6] = NCI Yeast Anticancer Drug Screen. Data for the mec2-1 strain (AID 157); conditions: S. cerevisiae mec2-1 strain, active compounds read high
Procedure, shortened: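 Each compound was tested on mec2-1 yeast, a strain altered in DNA damage repair or cell cycle control. Growth inhibition is reported relative to vehicle.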

[7] = NCI Yeast Anticancer Drug Screen. Data for the rad14 strain (AID 159);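 note: 0% = growth of vehicle-treated control cultures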; conditions: S. cerevisiae rad14 strain growth inhibition, active compounds read high
Procedure, shortened: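 Growth inhibition vs vehicle controls; genetically altered yeast strain (DNA damage repair defect) treated with test compounds.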

[8] = NCI Yeast Anticancer Drug Screen. Data for the sgs1 mgt1 strain (AID 161);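 note: 0% = growth of cultures given vehicle only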; conditions: S. cerevisiae sgs1 mgt1 strain, active compounds read high
Procedure, shortened: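 Inhibition of yeast growth, normalised to vehicle-treated controls, is reported for a strain bearing genetic alterations in DNA damage repair.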

[9] = NCI Yeast Anticancer Drug Screen. Data for the CLN2oe strain (AID 163);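 note: 0% = growth of vehicle-only control cultures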; conditions: S. cerevisiae CLN2oe strain, active compounds read high
Procedure, shortened: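 First, the altered yeast strain was treated with each compound; second, its growth was measured; finally, inhibition was derived by comparison with vehicle controls.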

[10] = NCI Yeast Anticancer Drug Screen. Data for the cln2 rad14 strain (AID 165);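 note: 0% = growth equal to vehicle treated cultures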; conditions: S. cerevisiae cln2 rad14 strain, active compounds read high
Procedure, shortened: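 Test compounds were added to cln2 rad14 yeast cultures; inhibition of growth was then determined by comparison with vehicle treatment.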

[11] = NCI Yeast Anticancer Drug Screen. Data for the bub3 strain (AID 167); conditions: S. cerevisiae bub3 mutant strain, active compounds read high
Procedure, shortened: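 Readout: yeast growth inhibition, expressed relative to vehicle-only wells. The test organism is a mutant strain from a panel with lesions in DNA repair or checkpoint genes.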

[12] = NCI Yeast Anticancer Drug Screen. Data for the wt2 strain (AID 169);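 note: 0% = growth of vehicle-treated yeast cultures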; conditions: S. cerevisiae wt2 strain growth inhibition, active compounds read high
Procedure, shortened: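 The panel's yeast strains carry defined changes in DNA repair or cell cycle genes. Each strain is grown with compound, and growth loss is scored relative to vehicle.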

[13] = NCI Yeast Anticancer Drug Screen. Data for the mlh1 strain (AID 171);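 note: 0% = growth of vehicle-treated control cultures of the same strain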; conditions: S. cerevisiae mlh1 strain growth inhibition, active compounds read high
Procedure, shortened: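 Inhibition values reflect reduced yeast growth in the presence of compound, referenced to vehicle controls, using a strain chosen for its alteration in DNA repair or cell cycle control.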

[14] = NCI Yeast Anticancer Drug Screen. Data for the sgs1 strain (AID 173);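 note: 0% = growth of vehicle-only control cultures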; conditions: S. cerevisiae sgs1 mutant, active compounds read high
Procedure, shortened: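 Vehicle-treated cultures served as reference for growth inhibition of a yeast strain altered in DNA damage repair or cell cycle control after compound exposure.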

[15] = NCI Yeast Anticancer Drug Screen. Data for the mlh1 rad18 strain (AID 175); conditions: S. cerevisiae mlh1 rad18 strain growth inhibition, active compounds read high
Procedure, shortened: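 Inhibition values reflect reduced growth of mutant yeast versus vehicle-treated controls following compound exposure; the mutations affect DNA damage repair.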

[16] = NCI Yeast Anticancer Drug Screen. Data for the rad18 strain (AID 177); conditions: S. cerevisiae rad18 mutant growth inhibition, active compounds read high
Procedure, shortened: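 Steps: expose repair-mutant yeast to compound; measure growth; express as inhibition relative to vehicle control.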

[17] = at 5.0 µM (retest, dose inferred, filed as 0.5)
[18] = at 50.0 µM (retest, dose inferred, filed as 5.0)

Measured: growth inhibition

N#CC(=Nc1ccccc1F)Nc1ccccc1F
inactive: [1]; at 1.2 µM -3% | [1]; at 3.7 µM -3% | [1]; at 11.0 µM -2% | [1]; at 33.0 µM 8% | [1]; at 100.0 µM 9% | [2]; at 1.2 µM -5% | [2]; at 3.7 µM -3% | [2]; at 11.0 µM -11% | [2]; at 33.0 µM -10% | [2]; at 100.0 µM -7% | [3]; at 1.2 µM 6% | [3]; at 3.7 µM 11% | [3]; at 11.0 µM 21% | [3]; at 33.0 µM 29% | [3]; at 100.0 µM 20% | [4]; at 1.2 µM -5% | [4]; at 3.7 µM -4% | [4]; at 11.0 µM -4% | [4]; at 33.0 µM 2% | [4]; at 100.0 µM -2% | [5]; at 1.2 µM 0% | [5]; at 3.7 µM 2% | [5]; [17] -6% | [5]; at 11.0 µM -1% | [5]; at 33.0 µM 5% | [5]; [18] -1% | [5]; at 50.0 µM -2.35% | [5]; at 100.0 µM 5% | [6]; at 1.2 µM -4% | [6]; at 3.7 µM -1% | [6]; [17] -4% | [6]; at 11.0 µM -4% | [6]; at 33.0 µM 8% | [6]; [18] 8% | [6]; at 50.0 µM -2.55% | [6]; at 100.0 µM 10% | [7]; at 1.2 µM -5% | [7]; at 3.7 µM -4% | [7]; at 11.0 µM -4% | [7]; at 33.0 µM 10% | [7]; at 100.0 µM 12% | [8]; [17] -3% | [8]; [18] 15% | [8]; at 50.0 µM 12.1% | [9]; at 1.2 µM 1% | [9]; at 3.7 µM 0% | [9]; at 11.0 µM 5% | [9]; at 33.0 µM 11% | [9]; at 100.0 µM 26% | [10]; [17] -1% | [10]; [18] -3% | [10]; at 50.0 µM -0.6% | [11]; at 1.2 µM -3% | [11]; at 3.7 µM -3% | [11]; [17] -2% | [11]; at 11.0 µM -1% | [11]; at 33.0 µM 5% | [11]; [18] 3% | [11]; at 50.0 µM 8.55% | [11]; at 100.0 µM -2% | [12]; at 1.2 µM -2% | [12]; at 3.7 µM -3% | [12]; at 11.0 µM -5% | [12]; at 33.0 µM 2% | [12]; at 100.0 µM 3% | [13]; at 1.2 µM -1% | [13]; at 3.7 µM -5% | [13]; at 11.0 µM -6% | [13]; at 33.0 µM -2% | [13]; at 100.0 µM 5% | [14]; at 1.2 µM -3% | [14]; at 3.7 µM -7% | [14]; at 11.0 µM -6% | [14]; at 33.0 µM 12% | [14]; at 100.0 µM 24% | [15]; [17] -7% | [15]; [18] 0% | [15]; at 50.0 µM 66.8% | [16]; at 1.2 µM -6% | [16]; at 3.7 µM -7% | [16]; at 11.0 µM -10% | [16]; at 33.0 µM -2% | [16]; at 100.0 µM 9%

O=[N+]([O-])/C=C/c1cc(Cl)c(/C=C/[N+](=O)[O-])cc1Cl
inactive: [1]; at 1.2 µM 35% | [1]; at 3.7 µM 55% | [2]; at 1.2 µM 25% | [2]; at 3.7 µM 32% | [2]; at 11.0 µM 43% | [2]; at 33.0 µM 42% | [2]; at 100.0 µM 37% | [3]; at 1.2 µM 13% | [3]; at 3.7 µM 19% | [3]; at 11.0 µM 35% | [3]; at 33.0 µM 66% | [4]; at 1.2 µM 36% | [4]; at 3.7 µM 48% | [4]; at 11.0 µM 68% | [5]; at 1.2 µM 33% | [5]; at 3.7 µM 55% | [5]; [17] 3% | [5]; [18] 53% | [6]; at 1.2 µM 39% | [6]; at 3.7 µM 59% | [6]; [17] 18% | [6]; at 11.0 µM 65% | [6]; [18] 56% | [7]; at 1.2 µM 25% | [7]; at 3.7 µM 68% | [8]; [17] 23% | [9]; at 1.2 µM 22% | [9]; at 3.7 µM 32% | [9]; at 11.0 µM 49% | [9]; at 33.0 µM 69% | [10]; [17] 22% | [10]; [18] 60% | [10]; at 50.0 µM 62.1% | [11]; at 1.2 µM 28% | [11]; at 3.7 µM 37% | [11]; [17] 43% | [12]; at 1.2 µM 8% | [12]; at 3.7 µM 34% | [12]; at 11.0 µM 68% | [12]; at 100.0 µM 69% | [13]; at 1.2 µM 36% | [13]; at 3.7 µM 48% | [13]; at 11.0 µM 68% | [14]; at 1.2 µM 22% | [14]; at 3.7 µM 16% | [14]; at 11.0 µM 14% | [14]; at 33.0 µM 52% | [14]; at 100.0 µM 32% | [15]; [17] 16% | [15]; at 50.0 µM 56.4% | [16]; at 1.2 µM 19% | [16]; at 3.7 µM 51%
active: [1]; at 11.0 µM 74% | [1]; at 33.0 µM 91% | [1]; at 100.0 µM 89% | [3]; at 100.0 µM 70% | [4]; at 33.0 µM 96% | [4]; at 100.0 µM 92% | [5]; at 11.0 µM 81% | [5]; at 33.0 µM 97% | [5]; at 50.0 µM 79.7% | [5]; at 100.0 µM 94% | [6]; at 33.0 µM 81% | [6]; at 50.0 µM 73.5% | [6]; at 100.0 µM 85% | [7]; at 11.0 µM 93% | [7]; at 33.0 µM 97% | [7]; at 100.0 µM 92% | [8]; [18] 73% | [8]; at 50.0 µM 74.8% | [9]; at 100.0 µM 73% | [11]; at 11.0 µM 84% | [11]; at 33.0 µM 92% | [11]; [18] 96% | [11]; at 50.0 µM 79.2% | [11]; at 100.0 µM 91% | [12]; at 33.0 µM 91% | [13]; at 33.0 µM 96% | [13]; at 100.0 µM 92% | [15]; [18] 77% | [16]; at 11.0 µM 78% | [16]; at 33.0 µM 95% | [16]; at 100.0 µM 89%
